# Active and inactive are the calls of the source. No rule for the calls is given here.
# Target: Pantothenate synthetase (Mycobacterium tuberculosis (strain ATCC 25618 / H37Rv)) (UniProt P9WIL5)
# Test: Recombinant Mtb pantothenate synthetase (PanC) inhibitors, coupled enzyme, confirmatory (AID 375);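 also: 0% = full reaction with vehicle and 100% = no enzyme background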
# Conditions: coupled enzyme assay; at 10 µM, stronger effect = higher value
# Sequence of Pantothenate synthetase (Mycobacterium tuberculosis (strain ATCC 25618 / H37Rv)) (P9WIL5 whole entry, looked up): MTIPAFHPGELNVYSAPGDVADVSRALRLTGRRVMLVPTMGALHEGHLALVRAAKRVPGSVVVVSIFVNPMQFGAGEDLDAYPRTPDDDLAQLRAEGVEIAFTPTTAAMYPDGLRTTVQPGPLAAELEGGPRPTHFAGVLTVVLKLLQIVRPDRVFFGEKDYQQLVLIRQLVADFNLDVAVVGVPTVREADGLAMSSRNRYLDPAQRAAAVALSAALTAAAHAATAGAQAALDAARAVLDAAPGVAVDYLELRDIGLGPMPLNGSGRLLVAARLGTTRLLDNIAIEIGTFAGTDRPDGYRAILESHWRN
row,Structure (SMILES),inhibition
1,COc1ccc(-c2nc(CS(=O)CC(=O)NCc3ccccn3)c(C)o2)cc1 (stereo not given),0% (inactive)
2,Cc1cc(N2C(=O)C(=O)/C(=C(/O)c3ccc(F)cc3)C2c2ccc(F)cc2)no1 (stereo not given),0% (inactive)
3,Cc1[nH]c(C(=O)N2CCCCC2)c(C)c1C(=O)NC1CCCCC1,4% (inactive)
4,COc1cc(-c2noc(-c3cccc(Cl)c3)n2)cc(OC)c1OC,0% (inactive)
5,O=C(CN1C(=O)c2ccccc2S1(=O)=O)Nc1ccc(S(=O)(=O)N2CCCCCC2)cc1,6% (inactive)
6,COc1ccc(OC)c2[nH]c(=O)c(CCNC(=O)CC(C)C)cc12,2% (inactive)
7,COc1ccc(-c2nsc(SCC(=O)Nc3cc(C)on3)n2)cc1,0% (inactive)
8,Cc1cc(C)cc(OCC(=O)NC2=NCCS2)c1,0% (inactive)
9,Cc1cc2c(c(=O)n1CCN(C)C)C(c1ccncc1)C(C#N)=C(N)O2 (stereo not given),0% (inactive)
10,Cc1cnc(SCCc2ccncc2)nc1C,2% (inactive)
11,Nc1nnn(Cc2ccccc2)n1,0% (inactive)
12,O=C(COc1ccc(S(=O)(=O)NC2CCCCC2)cc1Cl)NCC1CCCO1 (stereo not given),0% (inactive)
13,COc1ccc(CCN2C(=O)C3C4C=CC(C4)C3C2=O)cc1OC (stereo not given),0% (inactive)
14,CCOC(=O)c1sc2nc3c(cc2c1N)COC(C)(C)C3,12% (inactive)
15,CC(=O)c1n[nH]nc1NC(=O)c1ccccc1,0% (inactive)
16,CC1CC(C)CN(Cc2nc3c(c(=O)n(C)c(=O)n3C)n2Cc2ccccc2Cl)C1 (stereo not given),0% (inactive)
17,COc1ccc(C2(CN(C(C)=O)C(C)=O)CCCC2)cc1OC,2% (inactive)
18,COC(=O)Cn1c(=O)c2c(nc3n2CC(C)CN3c2ccc(C)c(C)c2)n(C)c1=O (stereo not given),4% (inactive)
19,COC(=O)c1cc(S(=O)(=O)N2CCOCC2)c(N2CCOCC2)cc1N1CCOCC1,2% (inactive)
20,CCC(=O)Nc1c(C#N)c2nc3ccccc3nc2n1-c1ccccc1C,16% (inactive)

row,Structure (SMILES),inhibition
1,CCCSc1nnc(N2C(=O)CC(c3ccsc3)C3=C2CCCC3=O)s1 (stereo not given),0% (inactive)
2,Cc1cc(C)nc(NS(=O)(=O)c2ccc(NC(=O)Cn3c(=O)oc4ccccc43)cc2)n1,1% (inactive)
3,CCOC(=O)c1ccc(NC2OC(=O)c3ccccc32)cc1 (stereo not given),4% (inactive)
4,COCCN(C(=O)CCC(=O)Nc1ccccn1)C(C(=O)NC1CCCC1)c1ccc(OC)cc1 (stereo not given),0% (inactive)
5,CC(C)(C)C(=O)/C=C(\N)c1ccccn1,2% (inactive)
6,CC1CCN(c2oc(-c3ccccc3F)nc2C#N)CC1,4% (inactive)
7,CC(=O)Nc1c(I)c(NC(C)=O)c(I)c(C(=O)O)c1I,1% (inactive)
8,CCn1c(SCC(=O)Nc2ccccc2F)nc2c(c1=O)SC(C)C2 (stereo not given),0% (inactive)
9,O=C1CC(c2cccs2)CC2=C1C(c1ccccc1)n1ncnc1N2 (stereo not given),3% (inactive)
10,COc1ccc(CN2CC(C(=O)NCCCOC(C)C)CC2=O)cc1 (stereo not given),3% (inactive)
11,c1ccc(-c2nnc(CN3CCC4(CC3)OCCO4)o2)cc1,1% (inactive)
12,Cc1ccc2c(c1)c1c(n2CC(O)Cn2c(C)nc3ccccc32)/C(=N\O)CCC1 (stereo not given),5% (inactive)
13,Cc1c(NC(=O)c2ccc(Br)o2)c(=O)n(-c2ccccc2)n1C,0% (inactive)
14,Cc1ccc(NC(=O)COc2nc(C)cs2)cc1,1% (inactive)
15,O=C(CSCc1n[nH]c(=O)[nH]1)NCCOc1cccc(Oc2ccccc2)c1,1% (inactive)
16,COc1ccc2c(c1)C(=NO)c1cc(OC)ccc1-2,0% (inactive)
17,Cn1c(=O)cc(NCCc2ccccc2)[nH]c1=O,0% (inactive)
18,Cc1csc(NC(=O)c2cc3c(s2)-c2ccccc2OC3)n1,0% (inactive)
19,CCCN1CC23C=CC(O2)C(C(=O)O)C3C1=O (stereo not given),0% (inactive)
20,Cn1c(SCC(=O)Nc2ccc3c(c2)oc2ccccc23)nnc1-c1ccccc1,5% (inactive)

# From PubChem BioAssay
